# Only some compounds are listed: those with a hit (about 19% of all), similar ones and a draw of the others.
# HT1080 IDH1KD tx: qHTS for induction of synthetic lethality in tumor cells producing 2HG: qHTS for the HT-1080-IDH1KD cell line; HT-1080 IDH1 knockdown viability, ATP luminescence, 48 h; actives 2% (n = 360,000); Potency, µM (series often up to 46.1 µM), for the others: top-dose activity, negative = toxicity, usual class: cytotoxic;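 also: 0% = DMSO wells and -100% = cell-free medium wells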
#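 After a 2 h attachment period, IDH1KD HT-1080 cells took pin-transferred compound for 48 h at 37 °C; ATP-based luminescence after 10 min room-temperature reagent incubation reported viability.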
# DT40 TDP1 no CPT: qHTS for Inhibitors of human tyrosyl-DNA phosphodiesterase 1 (TDP1): qHTS in cells in absence of CPT. DT40 Tdp1-/- hTDP1 cells, no CPT, ATP luminescence, 48 h. Potency, µM (doses to about 46.2 µM), without a hit: at the highest dose activity change, negative = growth inhibition, most hits filed as inhibitors. actives 15% (n = 420,000); also: nearly all actives have a fitted effect of over 55% in size
#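 Growth of hTDP1-complemented DT40 Tdp1-knockout cells is measured by ATP luminescence after at least 48 hr compound exposure at 37 °C, with DMSO substituting for the 20 nM CPT used in the parallel screen.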
# KB-3-1 cytotox: qHTS assay for MDR1-selective chemotherapeutics: Primary screen using the parental adenocarcinoma cell KB-3-1; KB-3-1 viability, CellTiter-Glo ATP luminescence, 72 h; Potency, µM (doses to about 46.1 µM), most hits filed as cytotoxic; actives 1.4% (n = 400,000); AID 1347075, 2019; also: nearly all actives have a fitted effect of over 60% in size
#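 Parental KB-3-1 viability, qHTS format: 72 h compound exposure, 37 °C; CellTiter-Glo; media-only wells and DMSO plates as controls; concentration-effect fits on corrected data.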
# HT1080-NT tox: qHTS for induction of synthetic lethality in tumor cells producing 2HG: qHTS for the HT-1080-NT fibrosarcoma cell line; actives 1.6% (n = 360,000); HT-1080-NT fibrosarcoma viability, CellTiter-Glo ATP luminescence, 48 h; Potency, µM (top dose mostly 46.1 µM), for the others: at the highest dose activity, negative = less viability, hits mostly cytotoxic;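 also: NT is the 2HG producing partner of a matched IDH1 knockdown line; 0% = DMSO-treated cells and -100% = media-only wells without cells; nearly all actives have a fitted effect of over 55% in size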
#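 Read-out is CellTiter-Glo luminescence after 10 minutes at room temperature, following 48 hours' compound treatment of HT-1080-NT cells (750 cells/well, RPMI, 5% FBS, 37 degrees C).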
# DT40 TDP1 CPT: qHTS for Inhibitors of human tyrosyl-DNA phosphodiesterase 1 (TDP1): qHTS in cells in presence of CPT; chicken DT40 Tdp1-/-;hTDP1 cells + 20 nM CPT, ATP luminescence, 48 h; Potency, µM (top dose mostly 46.2 µM), for the others: at the top dose activity change, negative = growth inhibition, actives largely listed as inhibitors; actives 12% (n = 420,000); also: nearly all actives have a fitted effect of over 55% in size
#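 Cell growth measured by CellTiter-Glo luminescence after a minimum 48 h, 37 C compound exposure with 20 nM CPT in Tdp1-knockout DT40 cells stably expressing hTDP1, seeded 400/well; qHTS titration format.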
# KB-V1 MDR tox: qHTS assay for MDR1-selective chemotherapeutics: Primary screen using the drug-selected MDR subline cells KB-V1. Potency, µM (top dose mostly 46.1 µM), most hits filed as cytotoxic. KB-V1 MDR cells viability, CellTiter-Glo, 72 h. AID 1347076, 2019. actives 3.4% (n = 400,000); also: nearly all actives have a fitted effect of over 60% in size
#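 Luminescent ATP read-out (CellTiter-Glo, 10 min) measures survival of drug-selected KB-V1 MDR cells after 72 h, 37 degrees C compound exposure. Medium: phenol-red-free DMEM, 10% FBS. Values from fitted concentration-response curves.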
# Numbers without * were called inactive; i = inactive; ? = inconclusive; . = no result given. Calls follow the shape of the dose curve; as a rule, active = well fitted curve in the direction sought with a large enough effect; inconclusive = small, poorly fitted or top-dose-only effect, or another doubt; inactive = no such curve, though single readings can be large; an effect the other way counts as inactive or inconclusive. Unless noted, % is scaled to controls: 0 for no effect and ±100 for the full control effect; potency is read from the fitted curve at half-maximal effect.
SMILES,HT1080 IDH1KD tx,DT40 TDP1 no CPT,KB-3-1 cytotox,HT1080-NT tox,DT40 TDP1 CPT,KB-V1 MDR tox
CC(=NNc1ccc2ccccc2n1)c1ccccc1O,0%,?,i,3%,?,4.1µM*
CC(C)NC(=O)c1ccc(N(Cc2ccccc2)S(C)(=O)=O)cc1,-1%,1%,i,4%,1%,i
O=C(CSc1nc2c([nH]c3ccccc32)c(=O)n1-c1ccc(F)cc1)NCc1ccc(F)cc1,.,15µM*,i,.,?,i
CCOc1cccc(C(=O)NC(=S)Nc2ccc(N3CCN(CC)CC3)cc2)c1,?,23µM*,i,?,?,i
CCC(Sc1nc2n[nH]c(C)c2c(=N)n1-c1cccc(Cl)c1C)C(=O)N(CC)CC (stereo unspecified),-24%,?,i,-7%,?,?
Cc1ccc(CCNC(=O)c2oc(=O)c3ccccc3c2-c2ccc(C)cc2)cc1,.,23µM*,i,.,?,i
Cc1ccc2nc(Cl)c3cc(C(=O)N4CCCCC4C)sc3c2c1 (stereo unspecified),.,23µM*,i,.,?,i
COc1cc(C2OC(=O)c3ccccc3S2)cc(OC)c1OC (stereo unspecified),6%,-20%,i,16%,1%,i
COc1ccc(/C=N/Nc2nc(C)cc(-c3ccccc3)n2)c(OC)c1,21%,21µM*,i,10%,13%,i
COc1ccc(NC(=O)N2CCN(C(=O)c3ccco3)CC2)c(OC)c1,2%,12%,.,-1%,-3%,.
O=c1oc(-c2ccc(Cl)cc2[N+](=O)[O-])nc2ccccc12,-7%,?,i,-1%,?,i
Cc1ccc(C)c(-c2nnc(NC(=O)COc3ccccc3)o2)c1,1%,?,i,7%,?,i
CCOc1ccc(OCCC(=O)OCC(=O)Nc2cc(OCC)c(N3CCOCC3)cc2OCC)cc1,-10%,26µM*,i,-12%,18µM*,i
COC(=O)c1cc(Cl)c(NC(=O)/C=C/c2ccc(OC)c(OC)c2)cc1OC,-6%,23µM*,i,-7%,?,?
S=C(c1ccc(N2CCCC2)cc1)N1CCCCC1,-27%,18µM*,?,-2%,16µM*,i
CCCCC1CC2=C(C(=O)OC(C)(C)O2)C(c2ccc(Cl)cc2)O1 (stereo unspecified),-21%,?,i,-26%,?,i
COc1ccccc1NC(=S)NC1CCCCC1,15%,-14%,i,5%,2%,i
CC(C)(C)OC(=O)NCCCCCc1cn(CC(=O)NCCCCCCCCCCC(=O)N2CCN(C(=O)OC(C)(C)C)CC2)nn1,1%,6.5µM*,i,20%,5.8µM*,i
O=C(COC(=O)c1ccc[nH]c1=O)Nc1cc(S(=O)(=O)N2CCCCCC2)ccc1Cl,7%,30%,i,0%,0%,i
CC1=C(C(=O)Nc2ccc(C)cc2C)C(c2cccs2)n2nc(SCc3ccc(Cl)cc3)nc2N1 (stereo unspecified),.,12µM*,i,.,10µM*,?
Cc1csc(Nc2ccccc2)[n+]1-c1ccccc1,-7%,?,i,1%,-20%,?
O=c1oc(/C=C/c2ccc([N+](=O)[O-])s2)nc2ccccc12,-16%,?,i,-2%,?,i
CCN1CCN(c2ccc(S(=O)(=O)N3CCCCC3)cc2NC(=O)c2cccc(C(F)(F)F)c2)CC1,2%,18µM*,i,-21%,?,i
CCc1ccc(S(=O)(=O)/N=C2\C=C(Nc3cccc(C(=O)O)c3)C(=O)c3ccccc32)cc1,7.3µM*,16µM*,i,8.2µM*,18µM*,i
COc1ccc(N(CC(=O)NCc2ccccc2Cl)S(=O)(=O)c2c(C)nn(C)c2C)cc1,.,?,i,.,-6%,i
Cc1ccccc1-c1noc(-c2cccnc2N(C)Cc2ccc(Cl)cc2)n1,.,?,i,.,?,?
Nc1nc(CCl)nc(Nc2cccc3ccccc23)n1,?,3.3µM*,?,0.52µM*,?,?
CN(C(=O)c1ccc2c(c1)OCO2)C1(C)CCS(=O)(=O)C1 (stereo unspecified),14%,-6%,i,-1%,21%,i

# Screening results from PubChem BioAssay.
